Compound activity deposited in PubChem by National Center for Advancing Translational Sciences (NCATS).
SARS PLpro yeast: inhibitors of SARS-CoV papain-like protease in yeast; S. cerevisiae expressing SARS-CoV PLpro, growth rescue; Potency, µM (titrated, usually from 32.9 µM), most hits filed as activators; 330,000 compounds, 0.19% hits; AID 485353; calls by dose curve; also: nearly all actives have a fitted effect of over 55% in size
NS1 inh: blocks influenza NS1 protein function. Potency, µM (highest dose often 46.1 µM). 270,000 compounds, 0.4% hits; calls by dose curve; also: actives are rising curves; nearly all actives have a fitted effect of over 50% in size
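Growth recovery, yeast-based: influenza A NS1 expressed in S. cerevisiae causes slow growth, and suppressors are detected by OD600. The parent strain without NS1 is used as positive control.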
Shiga toxin inh: Shiga toxin inhibition; AID 2315; 290,000 compounds, 9.2% hits; inhibition, % at 38.7 µM; Vero cells, Shiga toxin protein synthesis inhibition reporter; in the data active = inhibition mostly above about 28%, no sharp cut-off; inactive = mostly below about 43%
TbPYK inhibitor: inhibitors of Trypanosoma brucei pyruvate kinase; TbPYK enzyme, Kinase-Glo Plus ATP luminescence, 45 min; Q57TT1; Potency, µM (doses to about 76.8 µM), hits mostly inhibitors; AID 624173; 410,000 compounds, 0.12% hits; also: nearly all actives have a fitted effect of over 50% in size
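Readout: single end-point luminescence (Kinase-Glo Plus, 10 min). Reaction conditions were TbPYK/substrate plus 130 uM ADP, 45 min at RT, pH 7.2 TEA buffer. No-enzyme wells served as controls, and data were normalized before concentration-response fitting.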
LmPK inh: LmPK (Leishmania mexicana) enzyme inhibition; Potency, µM (series often up to 57.5 µM), most hits filed as inhibitors; Q27686; purified LmPK, Kinase-Glo ATP luminescence, 1 h; 290,000 compounds, 0.37% hits
Target sequence (Q27686 whole entry, looked up): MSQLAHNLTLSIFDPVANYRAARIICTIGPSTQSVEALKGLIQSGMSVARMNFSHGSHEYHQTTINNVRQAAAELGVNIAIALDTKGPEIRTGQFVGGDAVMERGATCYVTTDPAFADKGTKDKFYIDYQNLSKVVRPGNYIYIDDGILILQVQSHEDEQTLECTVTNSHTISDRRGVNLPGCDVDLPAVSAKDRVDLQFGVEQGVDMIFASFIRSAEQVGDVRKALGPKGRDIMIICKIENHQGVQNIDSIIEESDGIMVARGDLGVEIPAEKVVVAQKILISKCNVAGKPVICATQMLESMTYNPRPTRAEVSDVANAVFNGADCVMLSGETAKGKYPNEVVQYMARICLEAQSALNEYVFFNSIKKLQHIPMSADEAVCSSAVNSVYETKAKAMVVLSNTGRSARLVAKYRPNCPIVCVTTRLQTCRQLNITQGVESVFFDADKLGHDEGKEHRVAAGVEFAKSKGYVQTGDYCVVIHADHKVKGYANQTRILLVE
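ATP generated from ADP (0.1 mM) and PEP (0.5 mM) by 0.1 nM LmPK over 1 h at room temperature (pH 7.2 imidazole buffer) was detected by coupled luciferase luminescence. Values were normalized to uninhibited and no-enzyme wells.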
CHX counter: counter-screen for Shiga toxin inhibitors: cycloheximide protein synthesis inhibition; AID 2314; 300,000 compounds, 12% hits; max response, %; cell reporter, cycloheximide protein synthesis inhibition counterscreen; in the data active = max response mostly above about 13%, no sharp cut-off; inactive = mostly below about 14%; also: read at 38.3 µM for the half of the compounds with a filed dose
A number is an active result; . = inactive; ? = inconclusive; / = no result shown; [ ] = dose if it differs, or a comment. The full list was thinned out, with hits kept by preference. Unless noted, calls follow the shape of the dose curve; as a rule, active = well fitted curve in the direction sought with a large enough effect; inconclusive = small, poorly fitted or top-dose-only effect, or another doubt; inactive = no such curve, though single readings can be large; an effect the other way counts as inactive or inconclusive.

SMILES	SARS PLpro yeast	NS1 inh	Shiga toxin inh	TbPYK inhibitor	LmPK inh	CHX counter
COc1ccc2nc(NC(=O)CS(=O)(=O)Cc3ccccc3)sc2c1	.	/	.	.	.	.
O=C(N/N=C/c1c(O)n(Cc2ccco2)c(=O)[nH]c1=O)c1ccccc1O	?	.	72.7	.	.	21.7
Cn1cc(CNC(=O)c2ccc3nc(Cc4ccccc4F)oc3c2)cn1	.	.	89.3	.	.	59.4
Cc1noc(NS(=O)(=O)c2ccc(N/C=C\C(=O)c3ccc4c(c3)OCO4)cc2)c1C	.	.	72	.	.	37
CCOc1ccc(NC(=O)NC(C)CC)cc1 (centres undefined)	.	/	42	.	.	40
CCCc1nc2ccccc2n2c(-c3ccc(C)cc3)c3c(=O)n(C)c(=O)n(C)c3c12	/	/	/	.	/	/
Cn1cc(-c2csc(C(O)(c3ccccc3)C(F)(F)F)n2)cn1 (centres undefined)	/	/	/	.	/	/
CC(C)NC(=O)CCc1nnc(Cc2cccc(C(F)(F)F)c2)o1	.	.	92	.	.	28
O=C1CCCC/C1=C/Nc1cccc(C(F)(F)F)c1	.	.	50.4	.	.	47.9
CCCCn1c(COc2cccc(OC)c2)nc2ccccc21	/	/	/	.	/	/
CCCCC(CC)COC(=O)/C=C/c1ccc(OC)cc1 (centres undefined)	/	/	/	.	/	/
COc1cccc(-c2cnc(C(O)c3c(C)cccc3C)[nH]2)c1 (centres undefined)	/	/	/	.	/	/
CCOC(=O)c1sc(NC(=O)/C=C/c2ccc(F)cc2)nc1C	.	.	.	.	.	.
Nc1ccn([C@H]2O[C@H](CO)[C@@H]3[O][Sn]([c]4ccccc4)([c]4ccccc4)[O][C@H]32)c(=O)n1	/	.	/	/	/	/
COC(=O)c1ccc(NC(=O)CC2C(=O)N(c3cccc(OC)c3)C(=O)N2C(C)C)cc1 (centres undefined)	/	/	/	.	/	/
CCS(=O)(=O)c1nc(S(=O)(=O)c2ccc(Cl)cc2)c(NCc2ccccc2Cl)s1	/	/	/	.	/	/
Cc1ccc(NC(=O)CSc2ncc3c(n2)-c2ccccc2N(Cc2cccc(F)c2)S3(=O)=O)cc1F	/	/	/	.	/	/
CCOc1ccc(OCc2cccc(C(=O)N3CCOCC3)c2)cc1	.	.	127.3	.	.	100.6
CN(C)c1ccc(NC2=C(Cl)C(=O)c3ccccc3C2=O)cc1	.	.	69.2	?	.	51.2
COc1ccc(C2=NNC(=Nc3cc(S(=O)(=O)N(C)C)ccc3C)SC2)c(OC)c1	.	.	.	.	.	.
O=C(C[n+]1ccccc1)N/N=C/c1cc(Br)cc(Br)c1O	.	.	.	.	.	.
Cc1nc2cc(NC(=O)c3ccc(Cl)cc3)ccc2n1C	.	?	/	.	.	26
COc1cc(Cl)ccc1OCc1cc(C(=O)N(C)CCc2cnn(C)c2)no1	.	.	115	.	.	64
O=C1CCC(C(=O)NCCN2C(=O)S/C(=C\c3cccnc3)C2=O)=NN1	.	/	.	.	.	.
Cc1nc2ccc(NC(=O)C3(C)CCCN(C(C)C)C3)cc2o1 (centres undefined)	/	/	/	.	/	/
SMILES	SARS PLpro yeast	NS1 inh	Shiga toxin inh	TbPYK inhibitor	LmPK inh	CHX counter
O=P(C(=Nc1ccc(Cl)cc1)N1CCOCC1)(N1CCOCC1)N1CCOCC1	.	.	.	.	.	.
CCOc1ccc(CNC(=O)c2cccc(NC(=O)C3=C(C)OCCS3)c2)cc1	.	.	.	.	.	17.2
NC(=O)C1CC(=O)N(c2ccc(OCc3ccc(F)cc3)cc2)C1 (centres undefined)	.	.	93.7	.	.	37.4
COc1ccc2c(c1)[N+](=O)C(/C(C)=N/NC(N)=S)=C(C)[N+]2=O	/	.	/	/	/	/
CC(=O)OCC#CCSc1nc2ccccc2n1C	22µM	.	.	.	.	.
COc1ccc(-c2cc(C(=O)NCC3CCCO3)c3ccccc3n2)cc1 (centres undefined)	.	/	.	.	.	.
S=c1[nH]nc(C(c2ccccc2)C2CCCCC2)o1 (centres undefined)	.	.	.	.	.	.
COc1ccc(CCNC(=O)CN2C(=O)COc3ccccc32)cc1OC	/	/	/	.	/	/
Cc1c(C)c2ccc(OCC(=O)Nc3ccccn3)c(C)c2oc1=O	.	.	35	?	.	22
COc1ccc(CC(=O)NCc2cccs2)cc1OC	.	.	.	.	.	.
COCC(=O)Nc1ccc(Nc2ccccc2)cc1	.	?	61	.	.	.
CCOc1ccc(NC(=O)CN(c2ccc(OC)cc2)S(C)(=O)=O)cc1	.	.	121	.	.	98
COC(=O)c1ccc(NC(=O)c2cccc(N3C(=O)C4C5C=CC(C6CC56)C4C3=O)c2)cc1 (centres undefined)	.	.	64	.	.	33
COc1ccc(OC)c(-n2c(C)cc(C=O)c2C)c1	.	.	.	.	.	.
CCSc1nnc(N2C(=O)C(O)=C(C(=O)c3ccco3)C2c2cccc(OC)c2)s1 (centres undefined)	.	.	90.0	.	.	38.6
O=C(Nc1ccccc1)c1snc2c(=O)[nH]cnc12	.	.	.	.	.	16
Cc1ccc(Nc2cc(C)c3c(O)cccc3n2)cc1C	.	.	76	.	.	46
O=C(Nc1ccnn1C1CCN(C(=O)c2cnsn2)CC1)c1cccc(F)c1	.	.	.	.	.	18
COc1ccc(NC(=O)c2cc3ccccc3oc2=O)c(OC)c1	.	.	133	.	.	51
COC(=O)c1c(NC(C)=O)sc2c1CCCCC2	.	.	.	.	.	.
Cc1c(C(=O)OCC(=O)N2C(C)CCCC2C)oc2ccccc12 (centres undefined)	.	.	96	.	.	50
CC1CN(C(=O)CCC(=O)NCc2cccc(Cl)c2)c2ccccc2S1 (centres undefined)	/	/	/	.	/	/
CCOc1ccc(N(CC(=O)Nc2ccc(OC)cc2)S(C)(=O)=O)cc1	.	.	53	.	.	39
CCOc1ccc(-c2nc(SCC(=O)NC3CCCC3)c(-c3ccccc3)[nH]2)cc1OC	/	/	/	.	/	/
O=C(CSc1ccc2ccccc2n1)c1ccccc1	.	.	90	.	.	53
SMILES	SARS PLpro yeast	NS1 inh	Shiga toxin inh	TbPYK inhibitor	LmPK inh	CHX counter
CC1=NN(C(N)=S)C(=O)C1N=Nc1ccccc1Cl (centres undefined)	.	.	/	.	.	18.3
CC1CCN(c2oc(-c3ccccc3Cl)nc2C#N)CC1	.	.	99	.	.	37
COc1ccc(/C=N/Nc2nc(Nc3ccccc3)nc(N3CCCC3)n2)cc1	.	/	.	.	.[11.5 µM]	.
O=S(=O)(Nc1ccc2c(c1)nc1n2CCN(Cc2ccccc2)C1)c1ccc(Cl)cc1	.	.	.	/	.	.
Cc1cc(C)nc(N/N=C/c2ccccc2OCc2ccc(Cl)cc2)n1	.	.	.	.	.	.
Cn1cc(S(=O)(=O)N2CCCC2)cc1C(=O)Nc1ccc(C(F)(F)F)cc1	/	/	/	.	/	/
CCc1cccc(C)c1NC(=O)C1CCCN1S(=O)(=O)c1cccc2nsnc12 (centres undefined)	/	/	/	.	/	/
CCOCc1nnc(NC(=O)c2cccc(OC)c2)s1	.	.	57	.	.	25
CC(=O)c1cccc(NC(=O)c2cccc(S(=O)(=O)N(C)C)c2)c1	.	.	.	.	.	13
O=C(Nc1ccc(Cl)cc1)C1C2CCCCC21 (centres undefined)	/	.	67	.	.	48
COc1ccc(OCC(=O)Nc2nc3ccccc3[nH]2)cc1	.	.	38	.	.	22
S=C(N/N=C/c1ccc(Br)cc1)N1CCCCC1	.	.	64	.	.	40
Cc1ccc(C(=O)NNC(=O)Cc2cccs2)cc1	.	.	.	.	.	20
